Data reported in the supplement of paper PMC11417369.
± gives the standard deviation of the averaged measurements. The full ranking holds about 25,000 sequences; the median of “ln(normalized median fluorescence intensity)” is about 10, and the highest 2% start at about 12. The sample holds the highest values, similar sequences and a random draw of the others, so the mix is not that of the screen.

Tested on: PfAP2-G AP2 domain (GST-tagged)
Experiment: gcPBM binding intensity (ln(normalized median fluorescence intensity)); higher = stronger DNA binding
Procedure, shortened: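 Binding of GST-tagged P. falciparum DNA-binding domains, expressed in E. coli and used at about 25 μg on average, was carried out for 1 h in 1× PBS containing 1% milk, 0.2 mg/ml BSA, 0.5% salmon testes DNA and 0.03% Triton X-100. The target was an Agilent 4 × 180k array of primer-extended double-stranded 36-bp intergenic genomic probes plus negative controls, read with Alexa488 anti-GST antibody at 488 nm. Binding intensity is the highest Masliner-normalised natural-log median intensity across replicate spots of either probe orientation.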

Sequence	gcPBM binding intensity (ln)
GCCATAAAGATATATACACACATAAAAAAAAGTTAT [CACACA_site6674]	10.1 ± 0.16
TTTAAATATATTCAATCACACACATTCGTTTTTTTT [CACACA_site7962]	9.77 ± 0.24
AAAAAAAAAAAAACTACACACATACAAATATTTATA [CACACA_site5430]	9.875 ± 0.035
AAGAAAAATTTAAACTGTACTTGTTTTCCAATGAAC [XGTACX_site4443]	11.4 ± 1
CTCATCCTTACATACACACACATATATATATATATA [CACACA_site103]	10.3 ± 0.41
AAAAGAAATATTTATACACACACACTAACATATATA [CACACA_site8580]	10.09 ± 0.035
AAAAGACATTTTTTTTTATAAATACACACGTACGTG [TGCATGCA_negctrl_site281]	11.1 ± 0.72
ATATATTATTTCTAGTGTACATACCCATATATAATA [XGTACX_site8902]	11.2 ± 0.69
GAAAAAAGAAAAAAAAGTACACACATGTATATTAAT [XGTACX_site5265]	11.5 ± 0.91
AATAGCCCATATGGAATACACACTGAAAATAAAAAA [CACACA_site3373]	10.3 ± 0.26
TATGAGAACAAACATTGTACAATAAAAAGTAGATAT [XGTACX_site920]	11.2 ± 0.35
ATATTAATTCTACATTGTACACATGAAAAAATATAA [XGTACX_site8759]	11.4 ± 0.96
AAAATAATATATGTATGTACATATACACATATAGAA [XGTACX_site2218]	11.1 ± 0.59
TGCCTATGACATGAATGTACATTAAAATTAAATAAA [XGTACX_site7126]	10.8 ± 0.52
ATTAAAAACGGGTGTACACATATATAAATATATATA [CACACA_site4539]	11.7 ± 0.89
AAACGATTAATGTGTACACACATAGTTATAAACCTA [CACACA_site2110]	11.6 ± 0.91
TATATTATGACCACCACACACCTATACACATAACAT [CACACA_site7199]	11.4 ± 0.91
TTTTTTTCTTTTTGAGGTACGCATTATTTTATTTGT [XGTACX_site6996]	11.3 ± 0.79
TATAAATTATATATTTGTACGTATATCACATATATA [XGTACX_site7053]	11.3 ± 0.84
TTGCATTAATTTATGTGTACATATAAATTTTTATTT [XGTACX_site3060]	11.6 ± 0.88
TACAAAATAACTAGCACACATATGTATAAACATATA [CACACA_site5948]	10.1 ± 0.17
CAAAAAGGAATGTATGCACACAATTGATTTTAACTC [CACACA_site1468]	10 ± 0.13
ACGGATTAAAAAATGTGTACGCACAAAAAAAAAAAT [XGTACX_site8259]	11.7 ± 0.97
TTTTTATTTATATGATACTTATATATATATATATAT [CACACA_negctrl_site462]	10.2 ± 0.35
TCAATATAAATTAGTTGTACAGTTTTTTTTAATTAT [XGTACX_site6358]	11.5 ± 0.92

Sequence	gcPBM binding intensity (ln)
TTCTATATATATATAGACAAACGATAAAATAAAAAA [GTGCAC_negctrl_site142]	10.1 ± 0.23
ATATATATATATATATGTACTTATATATAATATAGA [XGTACX_site3488]	11.2 ± 0.79
TTATTAAATTTTTTTTGTACTTATATATATATATAT [XGTACX_site2443]	11.2 ± 0.79
TATATTTTTATATTTTGTACATATAGTAAATATAAA [XGTACX_site4768]	10.8 ± 0.51
TAACATAAATTTAGGAGTACACTTTTTATACATACA [XGTACX_site4066]	11.7 ± 1
AAAAAAAAAAGACACACACACACACGGAGATATATA [CACACA_site6216]	10.1 ± 0.22
GACATATTCCCCCCCACACACACACCCACATACATA [CACACA_site2302]	11.8 ± 0.71
AAAATGTGCCCACGCGTACACACAAAAAAAGAAAAA [CACACA_site2004]	11.6 ± 0.79
AAGGAAATATAATATACACACATAAGTGTACTTATA [CACACA_site4030]	11.6 ± 1.1
TATATATAAGCGTGTACACATTCTGAGTGTTGTATA [CACACA_site4502]	11.7 ± 1.1
GTTTATTTTTTCATTTGTACACATAAATAAATATAT [XGTACX_site7752]	11.5 ± 0.75
TTTATTTTTCATTGGGGTACACAAGTTTATTTTTGA [XGTACX_site4262]	11.7 ± 0.86
ATATCTTCACTTATATGTACTTACATTTTTTTTTTT [XGTACX_site8696]	11.4 ± 0.81
AAACGATTACTGTGTACACACATAGTTATAAACATA [CACACA_site5195]	11.5 ± 0.72
ATTTTAGATGAAAAAGCACACAACATATATATATAT [CACACA_site2295]	10.2 ± 0.43
ATATAAAAATGTGTATGTACACACTTTATTTTTAAT [XGTACX_site5272]	11.4 ± 0.74
ATTTTATAACATTCATGTACACATTTCATTTATTTG [XGTACX_site3028]	11.3 ± 0.77
AAAACAAATGAGTACACACACATAAAAGTTGAAAAT [CACACA_site6238]	11.8 ± 1.3
ATATATATTTTATATTGTACTTATTATTTTTAGGGC [XGTACX_site723]	11.4 ± 0.81
AATTTTATTTAAAGTGCATGTAAAATTAAAACTTTT [TGCATGCA_site989]	10 ± 0.057
TATGTTTTTGAATGAGTGCATTAAAATAAAACATTT	10.2 ± 0.27
TAAAGGTAGATATATTGTACATACACACCTATATAA [XGTACX_site6865]	10.9 ± 0.45
TTATATATTTTATTATTTATAATCTTTTTTTTATTT [CACACA_negctrl_site112]	9.585 ± 0.049
ATATAAATATTTATTAGTACACATTAGTGTAGTTTT [XGTACX_site4493]	11.5 ± 0.88
TATGTGTGCAAAAACTGTACACATTAAAGGTATATA [XGTACX_site7627]	11.7 ± 1.1

Sequence	gcPBM binding intensity (ln)
TATATATATACATATTGTACATATTACATGCTATTA [XGTACX_site1184]	10.9 ± 0.64
TATTATATATATAACTGTACGTTTATAATATAAAAA [XGTACX_site3778]	11.4 ± 1.1
TTTATGGAATAATCACGTACACACAAGAAAAAAAAA [XGTACX_site985]	11.4 ± 0.91
ATAAAGTATATTATATGTACATATATATATTATATA [XGTACX_site1345]	11.1 ± 0.52
GTCGCCAAAAGGTGTACACATAATGCATTATCATAA [CACACA_site6112]	11.7 ± 0.88
TCATGTAGTAAAAACTGTACAAATTATTTATCATGT [XGTACX_site1727]	11 ± 0.64
TGTAAATATAAATGTAATAAATATGTAAAAATAAAT [XGTACX_negctrl_site171]	9.79 ± 0.13
TCTATTAATTAATATACACACATTAGATATAAATAT [CACACA_site7241]	9.945 ± 0.092
AAAAAAATAAAACACATACATATATGTATATATATA [GTGCAC_negctrl_site390]	9.77 ± 0.2
TAAAATAATAAACAGAAGAAATCATTCATATAAAAA [XGTACX_negctrl_site502]	9.635 ± 0.035
AATGTAAAATATAAATGTACATATATATATATATAT [XGTACX_site5071]	11 ± 0.45
TTAAATACTAAAAAGTGTACACATACATAAAAAATT [XGTACX_site6261]	11.7 ± 0.92
ATACGAAAAAAAAAAAGTACACAAAAATATCTACAT [XGTACX_site2051]	11.7 ± 1.1
TATTACCCATATTATACACACATATATTATATATAT [CACACA_site1567]	10.3 ± 0.2
CGATACTTTAGGTGTACACAAATATACATGAATGAG [CACACA_site5189]	11.6 ± 0.84
TGGTGATATACGAAATGTACGCAAATCACAAAATAA [XGTACX_site8836]	11.5 ± 0.98
GGAAGATGAAAAATAAAGCATGTGCTGTACAAACGA [CACACA_negctrl_site1625]	10.8 ± 0.37
TTTAAAGTAATAAAGTGTACAAAAATAAATTCAGCT [XGTACX_site8651]	11.2 ± 0.67
TTATAGTAATAATAATGTACATTTATACACATATAT [XGTACX_site1965]	10.9 ± 0.47
ATTATGATTTTATAGAACTGAACATTTACATTAAAT [GTGCAC_negctrl_site192]	9.855 ± 0.064
ATTTATATATATTTATGTACGTATTAATTTTTTTTT [XGTACX_site3877]	11.5 ± 0.88
GTTAAAATAATATGGTGTACAAATATATAAGTTCAT [XGTACX_site3262]	11.4 ± 0.79
GAACCGTTTTTATGTAGTACATATGTATATATATAT [XGTACX_site1577]	11.6 ± 1.1
GCATGGAACCATATATGTACATATATAAATAAATAA [XGTACX_site4996]	11.2 ± 0.63
TTAAGTAGTACATACACACACATATACAAAAAGAAA [CACACA_site3972]	11.7 ± 1.2

Sequence	gcPBM binding intensity (ln)
AACGATATCTGTACTACACACATTATGTCATCCTAT [CACACA_site5374]	11.8 ± 1.1
AAAACAAATGAGTACACACACATAAAAATTGAAAAT [CACACA_site199]	11.5 ± 0.9
ATTATTAAAATGATATGTACGCACATAATATACATA [XGTACX_site3236]	11.6 ± 0.94
GACATTAAAATGAAATATACATATATATGTATATAT [TGCATGCA_negctrl_site601]	9.635 ± 0.049
ATTCATAAAAAGAGGTGTACATTAATATAATATATA [XGTACX_site8283]	11.5 ± 0.95
AATAGTAAAAATCACTGTACGTTTATTTTTAAAATG [XGTACX_site1035]	11.7 ± 0.91
AAAATAATAATAAAAAGTACATGTGTATATAATAAA [XGTACX_site754]	11.3 ± 0.82
TTTCCCTTAAATTAATGTACATAAATTGAAAATACC [XGTACX_site1602]	11.3 ± 0.77
CATATTAATATTATGGGTACATATAAATTTACATTC [XGTACX_site687]	11.4 ± 0.83
TTATTTTCATATAGGTGTACATAAAAATATTCTTAT [XGTACX_site8861]	11.6 ± 0.82
TATAACATTATTTTGTGTACACATTCGGTTATATTA [XGTACX_site6310]	12 ± 1.1
ATATGAAAGGTGTACACACGCACACCCAAAAAAATA [CACACA_site2911]	11.7 ± 0.95
AATAAATATTCATTTTGTACATATTTTTCGTATATG [XGTACX_site6104]	10.9 ± 0.57
TAGTAACTTGTATTCACACAAATTATATTATATTAC [CACACA_site5041]	9.965 ± 0.021
TTAACAAAATTTCCGTGTACGTAAATAAGAACATAG [XGTACX_site7200]	11.8 ± 0.95
TATTATCTGTAGTGTACACATATTATATAGTACTTT [CACACA_site4582]	11.8 ± 1
AAATTTAAATAATGTGCGCATCTTAATATATATAAG [GTGCAC_site9890]	10.2 ± 0.13
AACACCAATTCATATGCACACACATCTGCATATTAT [CACACA_site8523]	10.12 ± 0.078
TAAAAAAAAAAAAAAGTACACACTTATAAAATATTA [CACACA_site872]	11.6 ± 1
TTAGTAGTATTATGTAGTACATAATTATCATATCAT [XGTACX_site817]	11.6 ± 1.1
GACCATATGAATAATGCACACGTTTTAAAATATTAA [CACACA_site5312]	10.23 ± 0.028
ATAATAATATGTGGGTGTACATATACACATATATAT [XGTACX_site4356]	11.3 ± 0.71
TTTTTATTTGGTTGTGTACACATATATATATATATA [CACACA_site5844]	11.6 ± 0.94
TTTATTTATTTTTAACGTACGCACACATATAAATAT [XGTACX_site4042]	11.4 ± 0.72
